Target: Streptavidin (Streptomyces avidinii) (UniProt P22629)
Assay: streptavidin binders on small-molecule microarray, primary screen, artefact control for SMM compound annotation, biophysical, 635/667 nm fluorescence (AID 1147);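 also: signal reflects streptavidin binding to arrayed compounds as a control protein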
Conditions: streptavidin binding, higher = more signal

Streptavidin (Streptomyces avidinii), sequence (P22629 whole entry, looked up): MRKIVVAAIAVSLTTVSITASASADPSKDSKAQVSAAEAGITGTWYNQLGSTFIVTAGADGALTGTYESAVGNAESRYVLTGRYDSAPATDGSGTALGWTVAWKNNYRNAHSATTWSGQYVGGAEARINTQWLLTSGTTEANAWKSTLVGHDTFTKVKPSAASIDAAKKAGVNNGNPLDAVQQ

| SMILES | composite z-score |
| --- | --- |
| CC(CCN1CCc2nc(-c3ccccc3)c(-c3ccccc3)cc2C1)=NOC[C@@H](O)COCc1ccco1 | 0.526 |
| COc1cccc([C@H]2Oc3ccc(OC)cc3C(=NOC[C@@H](O)COCc3ccco3)[C@@H]2O)c1 | -0.903 |
| CC(CCN1CCCCc2nc(C)c(C)cc21)=NOC[C@@H](C)[C@H](OCc1ccccc1)C(C)C | -2.45 |
| O=C(NN=C1C[C@@H](O)[C@@H](O)[C@@H]2[C@@H]3C(=O)N(C[C@@H]4CCCO4)C(=O)[C@@H]3CC[C@H]12)OCc1ccccc1 | 0.281 |
| COC(=O)[C@H]1[C@@H](O)[C@@]2(O)c3ccccc3O[C@@]2(c2ccccc2)[C@@H]1c1ccccc1 | -0.419 |
| CC(C)(C)N1C(=O)[C@H]2[C@H]3[C@H](O)[C@H](O)CC(=NO[C@@H]4O[C@H](CO)[C@@H](O)[C@H](O)[C@H]4O)[C@H]3CC[C@H]2C1=O | -0.132 |
| CC(C)CON=C1C[C@@H](O)[C@@H](O)[C@@H]2[C@@H]3C(=O)N(C[C@@H]4CCCO4)C(=O)[C@@H]3CC[C@@H]12 | -0.265 |
| CC=CC1=C(CO)C(=O)[C@@H]2O[C@@H]2C1=O | -0.842 |
| C[C@@H](c1ccccc1)N1C(=O)[C@H]2[C@H]3[C@H](O)[C@H](O)CC(=NOCc4ccccc4)[C@H]3CC[C@H]2C1=O | 0.587 |
| C[C@H](ON=C1[C@H]2CCn3c(=O)n(-c4ccccc4)c(=O)n3[C@H]2[C@H](O)[C@@H]2O[C@H]12)c1cn([C@H](CO)Cc2ccccc2)nn1 | 1.19 |
| C[C@H]1COC(=O)[C@@H]2CCCN2C(=O)[C@@H](C)COC(=O)[C@H](Cc2ccccc2)NC1=O | 0.0706 |
| CCOC(=O)CCN1C(=O)[C@H]2[C@H]3[C@H](O)[C@H](O)CC(=NNC(=O)OCc4ccccc4)[C@@H]3CC[C@H]2C1=O | 0.551 |
| CC(C)=CCCC(C)=CCON=C1C[C@@H](O)[C@@H](O)[C@@H]2[C@@H]3C(=O)N(c4cccc(Oc5ccccc5)c4)C(=O)[C@@H]3CC[C@@H]12 | 0.217 |

Source: PubChem BioAssay
